Source: PubChem BioAssay
Only some compounds are listed: those with a hit (about 0.84% of all), similar ones and a draw of the others.
TR-FRET SRC-2 ct = TR-FRET artefact, counter-screen to PPARgamma/SRC-2 agonist assay; active compounds read high; TR-FRET ratio at 8 µM; 200,000 tested, 0.4% active
SRC3 TRFRET art = flags TR-FRET format artefacts in PPARgamma SRC-3 recruitment agonist screen; 99,000 tested, 0.39% active; TR-FRET ratio at 8 µM; TR-FRET artefact counter-screen, PPARgamma/SRC-3 format; active compounds read high
SRC1 TRFRET art = flags TR-FRET format artefacts in PPARgamma SRC-1 recruitment agonist screen. TR-FRET detection artefact counter-screen, emission ratio; active compounds read high. 99,000 tested, 0.34% active. TR-FRET ratio at 8 µM. AID 1051; in the data active = TR-FRET ratio above about 2300
PPARg SRC-2 ag = PPARgamma-driven SRC-2 recruitment agonism; P37231; PPARgamma LBD-SRC-2 recruitment, biochemical; activation, % at 8 µM; 200,000 tested, 0.34% active; in the data active = activation above about 22%;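 note: 0% = vehicle and 100% = reference agonist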
Target sequence (P37231 whole entry, looked up, the tested form may be a part): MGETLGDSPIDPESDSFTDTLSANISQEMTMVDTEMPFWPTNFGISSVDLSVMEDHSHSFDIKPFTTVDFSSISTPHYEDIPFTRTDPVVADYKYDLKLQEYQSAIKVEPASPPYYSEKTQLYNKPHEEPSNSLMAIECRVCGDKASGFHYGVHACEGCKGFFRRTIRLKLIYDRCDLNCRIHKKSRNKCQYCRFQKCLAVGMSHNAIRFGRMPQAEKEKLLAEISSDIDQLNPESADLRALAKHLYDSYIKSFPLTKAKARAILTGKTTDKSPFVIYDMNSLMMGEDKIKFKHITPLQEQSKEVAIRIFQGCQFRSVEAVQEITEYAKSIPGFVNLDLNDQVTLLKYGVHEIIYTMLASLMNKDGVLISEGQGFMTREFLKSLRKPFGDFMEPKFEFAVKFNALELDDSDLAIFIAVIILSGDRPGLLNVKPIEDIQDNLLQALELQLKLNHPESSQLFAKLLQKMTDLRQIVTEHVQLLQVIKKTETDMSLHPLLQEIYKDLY
PPARg SRC-3 ag = PPARgamma-driven SRC-3 recruitment agonism; activation, % at 8 µM; 200,000 tested, 0.26% active; AID 731; biochemical PPARgamma/SRC-3 coactivator recruitment assay; in the data active = activation above about 23%;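 note: 0% = DMSO and 100% = reference agonist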
PPARg SRC-1 ag = PPARgamma-driven SRC-1 recruitment agonism; activation, % at 8 µM; 200,000 tested, 0.41% active; AID 631; PPARgamma-SRC-1 coactivator recruitment biochemical assay; P37231; in the data active = activation above about 19%;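 note: 0% = DMSO and 100% = reference agonist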
An asterisk follows results filed as active; / = no result given. Cut-off read from the data, not from the text of the source, unless noted: active = TR-FRET ratio above about 2000; inactive = the rest.

SMILES | TR-FRET SRC-2 ct | SRC3 TRFRET art | SRC1 TRFRET art | PPARg SRC-2 ag | PPARg SRC-3 ag | PPARg SRC-1 ag
Cc1ccc(-n2c(O)c(C=NCc3ccccn3)c3ccccc3c2=O)cc1C | 1598 | 1701 | 1533 | -10 | 1 | -3
Cc1cc(C)cc(N2C(=O)CSC2c2cccs2)c1 (stereo unspecified) | 1989* | 1827 | 1726 | 11 | 0 | 7
CC/C(C)=N/NC(=O)c1[nH]c2ccc(C)cc2c1-c1ccccc1 | 1988* | 1693 | 2076 | 7 | 1 | 5
Cc1ccc(N=c2ssnc2Cl)cc1 | 1546 | / | / | 2 | 8 | 0
Cc1ccc2cc(C#N)c(NCc3ccccc3)nc2c1 | 1722 | 2317* | 2504* | 17 | 18 | 19
CC(=O)NC1=NC(=O)/C(=C/c2cc(C)n(-c3ccc(NC(C)=O)cc3)c2C)S1 | 1615 | 2601* | 1777 | 5 | 24* | 3
CCOC(=O)C1C(=O)NC(SC)=C(C#N)C1c1ccccc1F (stereo unspecified) | 1568 | 1639 | 1865 | 5 | 1 | 10
O=C(c1ccccc1)c1ccc2nc(-c3ccc(NC(=O)c4ccccc4Br)cc3)[nH]c2c1 | 2003* | / | / | -1 | 8 | 9
Cn1c(C(=O)NCCCN2CCOCC2)cc2c(=O)n(C)c3ccccc3c21 | 1527 | / | / | 8 | -9 | -1
Cc1ccc(OCCNC(=O)Cc2ccc(F)cc2)cc1 | 1585 | 1575 | 1940 | 5 | 6 | 6
CCOC(=O)c1ccccc1NC(=O)c1cn(-c2ccc(C)c(C)c2)c(=O)c2ccccc12 | 3144* | 1904 | 1817 | 130* | 9 | -1
Cc1ccc(NC(=O)CN(C)CC(=O)Nc2ccc(N3CCOCC3)cc2)c([N+](=O)[O-])c1 | 1548 | 1618 | 1753 | 2 | 0 | 2
Cc1ccc(S(=O)(=O)c2nc(Nc3ccccc3)sc2Cl)cc1 | 1595 | 1658 | 1923 | 8 | 6 | 13
COc1ccccc1C(=O)NC(=S)/C=C1/N(C)c2ccccc2C1(C)C | 1664 | 1894 | 2384* | 17 | 11 | 13
O=C(CCNC(=O)c1ccc([N+](=O)[O-])cc1)Nc1ccc(N2CCOCC2)cc1N1CCOCC1 | 1732 | 1672 | 2042 | 5 | -3 | 4
O=C(Cc1sc(-c2ccccc2Cl)nc1-c1ccccc1)Nc1ccccc1 | 1609 | / | / | 6 | 1 | 75*
CCn1cc(S(=O)(=O)Nc2ccccc2C(F)(F)F)cn1 | 1708 | 1619 | 1890 | 23* | 2 | 9
CC(C)c1ccc(C2CC(c3ccc(Br)cc3)=NN2C(N)=S)cc1 (stereo unspecified) | 1708 | 1878 | 2207 | 7 | 8 | 6
O=C(NCc1ccco1)c1c2c(nc3ccccc13)CCC2 | 1431 | 1542 | 1760 | 2 | -4 | 6
O=C(COc1ccc(Cl)cc1)Nc1nc(-c2ccc(S(=O)(=O)N3CCOCC3)cc2)cs1 | 2847* | / | / | 10 | 24 | 13
CCCn1c(C)cs/c1=N\C(=S)Nc1ccccc1 | 1455 | 2212* | 1865 | 3 | 6 | 14
CC(C)(C)c1ccc(-c2nnc3sc(-c4ccncc4)nn23)cc1 | 5672* | / | / | 190* | -7 | 0
O=C1CCCN2N=C(SCC(=O)N3N=C(c4ccc(Br)cc4)CC3c3ccc(F)cc3)SC2=N1 (stereo unspecified) | 2012* | 2326* | 2131 | -2 | -3 | -4
O=c1c2cc(N3CCOCC3)ccc2[nH]c(=S)n1Cc1ccc(Cl)cc1 | 1524 | / | / | 0 | -6 | -2
COC(=O)c1sccc1NC(=O)c1ccc(Br)s1 | 1947 | / | / | 10 | 14 | 43*
SMILES | TR-FRET SRC-2 ct | SRC3 TRFRET art | SRC1 TRFRET art | PPARg SRC-2 ag | PPARg SRC-3 ag | PPARg SRC-1 ag
CC(=O)c1sc(NC(=O)c2ccc(C(C)(C)C)cc2)nc1C | 1990* | 2151* | 2152 | 16 | 17 | 20
CCc1cc2ccc(OC)cc2nc1SCC(=O)NNC(=O)c1ccco1 | 2005* | 1814 | 2083 | 21 | 10 | 15
O=C1CCCN1CCCNC(=S)Nc1ccc(F)cc1 | 1370 | 1493 | 1772 | 0 | -2 | -5
Cc1ccc(NCCNc2ccc(C)cc2)cc1 | 1533 | / | / | -5 | 7 | -2
COc1ccc(-c2cn3c(C)c(C(=O)Nc4ccncc4)sc3n2)cc1 | 1516 | / | / | 1 | -15 | 1
COc1ccc2nc(SCC(=O)N3CCN(c4ccc(F)cc4)CC3)c(C#N)cc2c1 | 2728* | / | / | 13 | 7 | 12
COc1ccc(C2=NN(C(=O)CSc3ncccn3)C(c3ccc(OC)cc3)C2)cc1 (stereo unspecified) | 1601 | 1648 | 2104 | 5 | -1 | 8
COc1ccc2nc(C)cc(SCC(=O)Nc3c(C)cc(C)cc3C)c2c1 | 1613 | / | / | 12 | 7 | 32*
COCc1c(C(=O)OC)nnn1-c1ccccc1 | 1401 | / | / | -4 | 12 | 94*
COc1ccccc1C(=O)Nc1cccnc1 | 1551 | 1667 | 1929 | 10 | 3 | 6
COc1ccc(C2SCC(=O)N2CCc2ccc(OC)c(OC)c2)cc1 (stereo unspecified) | 1370 | 1607 | 2060 | 0 | 2 | 1
Cc1ccc(OCC(=O)NC(=S)Nc2ccc(Br)cn2)cc1C | 1496 | 1697 | 1817 | 1 | 0 | 2
O=C(NCc1n[nH]c(=S)n1-c1ccc(Br)cc1)c1ccc(S(=O)(=O)N2CCOCC2)cc1 | 1713 | 1445 | 1728 | 22* | 4 | 5
CCOc1cccc(C2C(C(=O)c3ccc(C)o3)=C(O)C(=O)N2Cc2ccncc2)c1 (stereo unspecified) | 1504 | / | / | 7 | 5 | 13
CC(C)CCN1CCN(Cc2ccc(Oc3ncccn3)cc2)CC1CCO (stereo unspecified) | 1741 | 1525 | 1614 | 3 | -3 | -1
O=C(/C=C/c1ccc(S(=O)(=O)N2CCOCC2)cc1)NCCCn1ccnc1 | 1486 | 1428 | 1595 | 4 | -4 | 0
CC1COc2ccccc2N1C(=O)c1ccc(Cl)nc1 (stereo unspecified) | 1576 | 1473 | 1787 | -3 | -3 | 1
O=C(Nc1ccc(F)cc1)C(Sc1nc2ccccc2[nH]1)c1ccccc1 (stereo unspecified) | 1545 | 1650 | 1986 | 5 | 2 | -3
CCOc1nc(-c2ccccc2)ccc1-c1noc(-c2cccs2)n1 | 1549 | / | / | 3 | -5 | 34*
COc1ccccc1C(=O)Nc1cccc(-c2cn3ccsc3n2)c1 | 1580 | / | / | 6 | 28* | 3
Cc1ccc(C(=O)Nc2ccc(Oc3ccc(C(=O)O)c(C(=O)O)c3)cc2)cc1C | 1940 | / | / | 22* | 1 | 6
CCOc1ccc(S(=O)(=O)c2c(C(=O)c3ccc(C)cc3)cnc3cc4c(cc23)OCCO4)cc1 | 2406* | 2812* | 2755* | -3 | 10 | 8
O=C(Nc1nc(-c2cccs2)cs1)c1ccc(S(=O)(=O)N2CCCC2)cc1 | 2064* | / | / | 0 | 4 | -5
